Data taken from the supplement of paper PMC10849652.
Of roughly 7,900 targets only a part is listed; those with a hit were picked by preference. About 0.6% of all pairs of compound and target were hits.

What follows are targets tested with CN(CCOC1=CC=C(C=C1)C[C@H]2C(=O)NC(=O)S2)C3=CC=CC=N3 (racemic) [rosiglitazone] (assay: log2 fold change, soluble protein after heating vs DMSO (PISA); higher = thermal stabilisation; K562 cells, 10 uM, 30 min; active = over 0.2 and 3.5 SD of the protein, either way, in both replicates (recomputed)).
Method in brief: (§1)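 Thermal stability values are relative to control samples and come from duplicates. They are expressed as log2 fold changes. For measurement, K562 cells (2×10^6 cells/mL) received 10 μM compound for 30 min, and aliquots were heated for 3 min over 48°C-58°C, pooled, and extracted at 4°C in PBS with 0.5% NP-40. Soluble protein, the supernatant after 21,000xg for 90 min, was quantified by TMTpro 16plex LC-MS/MS with equalised channel sums.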

UniProt Q99541, sequence (Q99541 whole entry, looked up): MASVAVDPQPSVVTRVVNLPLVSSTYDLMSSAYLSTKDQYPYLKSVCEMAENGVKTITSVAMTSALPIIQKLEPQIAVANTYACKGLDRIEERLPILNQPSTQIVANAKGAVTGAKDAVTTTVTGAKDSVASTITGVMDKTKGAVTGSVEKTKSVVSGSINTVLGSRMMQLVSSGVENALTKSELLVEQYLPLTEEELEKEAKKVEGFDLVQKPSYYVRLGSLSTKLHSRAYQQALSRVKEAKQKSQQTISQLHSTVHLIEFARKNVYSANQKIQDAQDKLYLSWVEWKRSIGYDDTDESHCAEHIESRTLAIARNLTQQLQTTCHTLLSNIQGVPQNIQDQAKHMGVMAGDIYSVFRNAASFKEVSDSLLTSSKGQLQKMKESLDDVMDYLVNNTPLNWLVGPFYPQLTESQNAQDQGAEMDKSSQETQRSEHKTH
UniProt Q15172, sequence (Q15172 whole entry, looked up): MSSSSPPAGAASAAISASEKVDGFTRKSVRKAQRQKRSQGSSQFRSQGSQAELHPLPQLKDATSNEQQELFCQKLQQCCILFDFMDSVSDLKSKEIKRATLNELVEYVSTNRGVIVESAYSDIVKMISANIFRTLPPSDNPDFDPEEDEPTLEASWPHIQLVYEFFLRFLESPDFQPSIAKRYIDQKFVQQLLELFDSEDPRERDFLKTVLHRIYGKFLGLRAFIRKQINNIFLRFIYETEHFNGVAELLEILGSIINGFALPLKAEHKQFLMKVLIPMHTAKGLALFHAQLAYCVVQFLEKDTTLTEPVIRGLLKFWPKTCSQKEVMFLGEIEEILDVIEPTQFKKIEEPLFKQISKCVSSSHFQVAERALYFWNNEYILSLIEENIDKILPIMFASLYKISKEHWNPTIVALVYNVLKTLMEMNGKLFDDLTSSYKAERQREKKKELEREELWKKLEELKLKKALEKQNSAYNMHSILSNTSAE
UniProt P14618, sequence (P14618 whole entry, looked up): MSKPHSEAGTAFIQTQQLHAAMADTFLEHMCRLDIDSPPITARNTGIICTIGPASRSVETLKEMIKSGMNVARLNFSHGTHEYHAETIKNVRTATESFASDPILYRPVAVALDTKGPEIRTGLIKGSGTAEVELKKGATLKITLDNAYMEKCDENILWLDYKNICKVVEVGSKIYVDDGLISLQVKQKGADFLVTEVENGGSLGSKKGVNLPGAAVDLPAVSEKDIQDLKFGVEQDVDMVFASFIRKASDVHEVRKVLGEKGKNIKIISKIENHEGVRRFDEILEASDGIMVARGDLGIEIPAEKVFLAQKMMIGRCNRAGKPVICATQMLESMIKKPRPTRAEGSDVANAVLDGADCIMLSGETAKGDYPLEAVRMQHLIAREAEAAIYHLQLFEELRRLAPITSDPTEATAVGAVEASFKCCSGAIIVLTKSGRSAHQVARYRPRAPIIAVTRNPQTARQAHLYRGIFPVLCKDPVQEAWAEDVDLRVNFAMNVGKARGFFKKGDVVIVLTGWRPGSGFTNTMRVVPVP
UniProt P31321, sequence (P31321 whole entry, looked up): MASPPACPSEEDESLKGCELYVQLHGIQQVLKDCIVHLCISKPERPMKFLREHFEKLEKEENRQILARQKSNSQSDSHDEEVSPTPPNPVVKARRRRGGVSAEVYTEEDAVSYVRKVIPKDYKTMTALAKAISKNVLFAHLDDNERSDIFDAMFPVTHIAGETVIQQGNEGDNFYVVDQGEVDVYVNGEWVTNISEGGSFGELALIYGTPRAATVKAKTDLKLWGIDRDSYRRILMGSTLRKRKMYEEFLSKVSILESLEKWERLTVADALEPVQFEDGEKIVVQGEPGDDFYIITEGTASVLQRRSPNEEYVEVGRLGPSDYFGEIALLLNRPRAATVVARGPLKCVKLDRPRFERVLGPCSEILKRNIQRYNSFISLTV
UniProt Q93096, sequence (Q93096 whole entry, looked up): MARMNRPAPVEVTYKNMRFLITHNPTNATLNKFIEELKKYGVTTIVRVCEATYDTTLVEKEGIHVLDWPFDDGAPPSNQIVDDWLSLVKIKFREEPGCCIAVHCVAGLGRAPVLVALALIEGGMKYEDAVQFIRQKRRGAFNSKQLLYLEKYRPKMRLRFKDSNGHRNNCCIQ
UniProt Q53EL6, sequence (Q53EL6 whole entry, looked up): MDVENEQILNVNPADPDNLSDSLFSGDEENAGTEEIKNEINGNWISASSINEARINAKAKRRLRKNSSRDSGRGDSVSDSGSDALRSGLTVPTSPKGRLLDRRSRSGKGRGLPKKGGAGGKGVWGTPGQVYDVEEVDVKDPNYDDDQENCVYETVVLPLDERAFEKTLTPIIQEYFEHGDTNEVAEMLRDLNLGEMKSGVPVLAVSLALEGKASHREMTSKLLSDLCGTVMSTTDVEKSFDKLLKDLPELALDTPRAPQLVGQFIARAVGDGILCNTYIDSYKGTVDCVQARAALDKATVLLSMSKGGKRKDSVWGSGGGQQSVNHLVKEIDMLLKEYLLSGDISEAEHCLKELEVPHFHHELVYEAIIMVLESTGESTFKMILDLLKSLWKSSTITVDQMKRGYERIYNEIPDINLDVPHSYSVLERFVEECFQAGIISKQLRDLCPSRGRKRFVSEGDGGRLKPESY
UniProt Q13356, sequence (Q13356 whole entry, looked up): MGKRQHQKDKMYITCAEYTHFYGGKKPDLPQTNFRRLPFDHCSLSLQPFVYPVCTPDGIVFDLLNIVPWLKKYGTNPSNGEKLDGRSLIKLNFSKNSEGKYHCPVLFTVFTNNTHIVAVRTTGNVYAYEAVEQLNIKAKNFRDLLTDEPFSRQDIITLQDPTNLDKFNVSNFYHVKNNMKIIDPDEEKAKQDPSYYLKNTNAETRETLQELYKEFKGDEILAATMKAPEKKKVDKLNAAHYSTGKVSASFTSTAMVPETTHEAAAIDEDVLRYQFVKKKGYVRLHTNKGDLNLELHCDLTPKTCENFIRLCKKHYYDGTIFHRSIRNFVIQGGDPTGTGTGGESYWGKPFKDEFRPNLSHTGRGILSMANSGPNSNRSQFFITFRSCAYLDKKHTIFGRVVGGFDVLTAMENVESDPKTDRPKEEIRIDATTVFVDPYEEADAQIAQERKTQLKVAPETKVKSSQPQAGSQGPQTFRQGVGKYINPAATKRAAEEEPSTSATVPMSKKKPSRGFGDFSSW
UniProt Q9BRP1, sequence (Q9BRP1 whole entry, looked up): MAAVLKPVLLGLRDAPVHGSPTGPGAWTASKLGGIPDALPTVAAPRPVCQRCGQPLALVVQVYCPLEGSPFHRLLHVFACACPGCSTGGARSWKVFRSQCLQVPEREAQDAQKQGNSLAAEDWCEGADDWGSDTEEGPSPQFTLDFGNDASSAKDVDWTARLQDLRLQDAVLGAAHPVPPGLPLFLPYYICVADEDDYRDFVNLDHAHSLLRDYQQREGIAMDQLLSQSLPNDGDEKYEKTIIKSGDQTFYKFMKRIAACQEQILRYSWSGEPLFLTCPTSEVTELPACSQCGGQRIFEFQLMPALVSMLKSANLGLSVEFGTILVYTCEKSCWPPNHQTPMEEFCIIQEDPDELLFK
UniProt P0CG38, sequence (P0CG38 whole entry, looked up): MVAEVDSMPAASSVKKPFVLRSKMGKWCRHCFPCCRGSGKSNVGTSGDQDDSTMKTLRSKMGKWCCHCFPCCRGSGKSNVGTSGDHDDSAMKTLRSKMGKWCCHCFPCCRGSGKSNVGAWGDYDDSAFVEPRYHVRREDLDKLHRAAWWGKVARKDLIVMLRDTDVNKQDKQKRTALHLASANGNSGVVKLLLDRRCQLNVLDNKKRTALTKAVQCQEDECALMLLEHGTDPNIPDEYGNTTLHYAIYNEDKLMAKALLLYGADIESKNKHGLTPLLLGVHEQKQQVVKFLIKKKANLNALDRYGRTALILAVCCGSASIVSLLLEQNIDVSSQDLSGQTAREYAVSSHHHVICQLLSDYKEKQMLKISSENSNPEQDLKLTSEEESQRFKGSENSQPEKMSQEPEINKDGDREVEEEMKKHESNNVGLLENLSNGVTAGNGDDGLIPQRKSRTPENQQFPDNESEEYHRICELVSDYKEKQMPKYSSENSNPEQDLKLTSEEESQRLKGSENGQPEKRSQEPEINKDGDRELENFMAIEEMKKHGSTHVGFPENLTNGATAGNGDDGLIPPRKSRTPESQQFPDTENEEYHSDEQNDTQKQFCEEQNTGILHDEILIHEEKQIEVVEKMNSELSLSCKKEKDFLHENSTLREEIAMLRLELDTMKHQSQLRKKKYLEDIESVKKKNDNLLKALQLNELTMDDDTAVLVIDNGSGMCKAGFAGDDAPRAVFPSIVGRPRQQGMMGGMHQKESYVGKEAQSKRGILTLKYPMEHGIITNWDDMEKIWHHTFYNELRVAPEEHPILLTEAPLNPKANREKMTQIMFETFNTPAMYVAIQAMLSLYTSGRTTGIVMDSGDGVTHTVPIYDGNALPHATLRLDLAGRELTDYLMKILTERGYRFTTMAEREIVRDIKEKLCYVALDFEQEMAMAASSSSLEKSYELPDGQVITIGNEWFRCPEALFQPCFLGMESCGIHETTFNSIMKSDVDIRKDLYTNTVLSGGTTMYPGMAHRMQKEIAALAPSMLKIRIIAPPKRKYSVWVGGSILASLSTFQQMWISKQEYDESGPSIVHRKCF
UniProt Q96A00, sequence (Q96A00 whole entry, looked up): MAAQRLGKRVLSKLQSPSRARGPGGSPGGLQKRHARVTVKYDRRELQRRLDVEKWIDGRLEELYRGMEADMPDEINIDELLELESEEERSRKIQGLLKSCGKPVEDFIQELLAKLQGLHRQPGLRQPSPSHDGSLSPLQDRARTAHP
UniProt Q9Y3E5, sequence (Q9Y3E5 whole entry, looked up): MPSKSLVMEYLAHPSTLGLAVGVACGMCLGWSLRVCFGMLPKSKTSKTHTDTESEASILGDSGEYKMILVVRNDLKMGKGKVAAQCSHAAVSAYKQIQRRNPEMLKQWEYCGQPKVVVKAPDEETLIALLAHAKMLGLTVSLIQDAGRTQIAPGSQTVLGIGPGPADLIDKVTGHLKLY
UniProt Q9Y2Y1, sequence (Q9Y2Y1 whole entry, looked up): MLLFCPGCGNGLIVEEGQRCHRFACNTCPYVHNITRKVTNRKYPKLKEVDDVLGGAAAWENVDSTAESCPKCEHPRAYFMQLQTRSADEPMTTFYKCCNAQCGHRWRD

log2 fold change, inactive:
POLR2M (UniProt P0CAP2) 0.045
PCID2 (UniProt Q5JVF3) 0.064
PMPCA (UniProt Q10713) 0.024
POLA1 (UniProt P09884) 0.046
PDE2A (UniProt O00408) -0.004
PDCD4 (UniProt Q53EL6) 0.056
PURA (UniProt Q00577) -0.18
PPP1R14A (UniProt Q96A00) 0.016
PMM2 (UniProt O15305) 0.037
PTRH2 (UniProt Q9Y3E5) 0.001
PPP2R5E (UniProt Q16537) 0.099
PFAS (UniProt O15067) -0.003
PPP2R5A (UniProt Q15172) 0.112
PHKG2 (UniProt P15735) 0.018
PKM (UniProt P14618) 0.015
PSMD12 (UniProt O00232) -0.038
PRKAR1B (UniProt P31321) 0.042
POLR2K (UniProt P53803) -0.059
PLCB3 (UniProt Q01970) 0.058
PLIN2 (UniProt Q99541) -0.033
POTEI (UniProt P0CG38) -0.028
PTP4A1 (UniProt Q93096) -0.011
PI4K2A (UniProt Q9BTU6) 0.055
POLR3K (UniProt Q9Y2Y1) -0.045
PEX16 isoform 2 (UniProt Q9Y5Y5) 0.062
PIGT (UniProt Q969N2) 0.014
PRKAA1 isoform 2 (UniProt Q13131) 0.016
PTRHD1 (UniProt Q6GMV3) 0.048
PPIL2 (UniProt Q13356) 0.043
PEX13 (UniProt Q92968) 0.021
PSMD2 (UniProt Q13200) -0.024
PPID (UniProt Q08752) 0.062
POLD1 (UniProt P28340) -0.029
PDCD2L (UniProt Q9BRP1) 0.018
PRKAB1 (UniProt Q9Y478) -0.002
PSMD7 (UniProt P51665) -0.047
PYGL (UniProt P06737) 0.018

The targets below were run with CN1C2=C(C3=C1C(=O)N(N=C3)CC4=CC(=CC=C4)N)SC(=C2)S(=O)C in the same assay as above.
Method in brief: as §1

log2 fold change, inactive:
POLR2M (UniProt P0CAP2) -0.028
PCID2 (UniProt Q5JVF3) 0.055
PMPCA (UniProt Q10713) -0.124
POLA1 (UniProt P09884) -0.012
PDE2A (UniProt O00408) 0
PDCD4 (UniProt Q53EL6) -0.107
PURA (UniProt Q00577) 0.327
PPP1R14A (UniProt Q96A00) -0.027
PMM2 (UniProt O15305) -0.076
PTRH2 (UniProt Q9Y3E5) -0.042
PPP2R5E (UniProt Q16537) -0.048
PFAS (UniProt O15067) -0.241
PPP2R5A (UniProt Q15172) -0.049
PHKG2 (UniProt P15735) -0.027
PKM (UniProt P14618) 0.002
PSMD12 (UniProt O00232) 0.01
PRKAR1B (UniProt P31321) 0.127
POLR2K (UniProt P53803) -0.02
PLCB3 (UniProt Q01970) -0.009
PLIN2 (UniProt Q99541) 0
POTEI (UniProt P0CG38) -0.06
PTP4A1 (UniProt Q93096) -0.043
PI4K2A (UniProt Q9BTU6) 0.009
POLR3K (UniProt Q9Y2Y1) -0.012
PEX16 isoform 2 (UniProt Q9Y5Y5) -0.127
PIGT (UniProt Q969N2) 0.015
PRKAA1 isoform 2 (UniProt Q13131) 0.001
PTRHD1 (UniProt Q6GMV3) 0.019
PPIL2 (UniProt Q13356) -0.019
PEX13 (UniProt Q92968) 0.02
PSMD2 (UniProt Q13200) 0.021
PPID (UniProt Q08752) -0.015
POLD1 (UniProt P28340) -0.03
PDCD2L (UniProt Q9BRP1) -0.038
PRKAB1 (UniProt Q9Y478) -0.026
PSMD7 (UniProt P51665) 0.083
PYGL (UniProt P06737) -0.006
